For 59 compounds, Potency results are on record in PubChem BioAssay AID1347416 (National Center for Advancing Translational Sciences (NCATS), 2020).

Molecules are shown by their SMILES. The whole screen tested about 4,100 compounds, of which about 1,600 (39%) were called active. About 25% were inconclusive and are not listed. Calls come from the whole dose curve; as a rule, active = well fitted inhibition curve with a large enough effect; inconclusive = small, poorly fitted or top-dose-only effect; inactive = no such curve, though single readings can be large or run the other way. The list shows a part of the results. Where a call stands in place of a potency, no number is given.
Potency is the fitted concentration of half-maximal effect.

The experiment is described as follows: qHTS Validation assay for Inhibitors of Plasmodium falciparum Dd2 growth in vitro. Note: nearly all actives have a fitted effect of over 70% in size. The note with it: P. falciparum Dd2 in RBCs, SYBR Green growth, 72 h; series mostly up to 28.7 µM. The method, boiled down: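 P. falciparum Dd2-infected red blood cells (2.5% hematocrit, 0.3% parasitemia) grown 72 h at 37 °C under 5% O2 with compounds in a titration, 29 uM to 0.5 nM final. Growth read as SYBR Green-1 fluorescence after ~16 h lysis; artesunate 300 nM as positive control.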
On the technique in general: qHTS replaces the single test concentration by a dilution series.
In the case of `O=C1CN(Cc2ccc(-c3ccccc3)cc2)CCN1c1cc(Cl)ncn1`, the Potency result was “inactive”. With `COc1cccc(C2C(C(=O)Nc3ccc(C)cc3C)=C(C)Nc3c(C(=O)Nc4ccccc4)cnn32)c1` (centres undefined) the figure was 2.11 µM (active). With `COc1cccc(C(=O)N2CCC3(CC2)CCN(CCc2ccccc2)c2ccccc2O3)c1` the entry was “inactive”. On to `O=c1oc2c(CN3CCOCC3)c(O)ccc2cc1-c1ccccc1`, for which the Potency is 9.44 µM (active). Take `COCCn1c(=O)n([C@H]2CCCN(C(=O)CC3CCCCC3)C2)c2ncccc21`: the Potency result was “inactive”. Turning to `Cc1ccc(-n2cc(-c3ccccc3)nc2S(=O)(=O)CC(=O)Nc2ccc(F)cc2)cc1`, the Potency entry is “inactive”. Take `NNC(=O)CN1C(c2cccc(Cl)c2)=Nc2ccc(Br)cc2C1c1ccccc1` (centres undefined): the Potency is 2.66 µM (active). The result for `Cc1ccc(C(=O)N2CCN(c3nnc4c(Cl)cccn34)CC2)cc1F` reads “inactive”; that for `COc1ccccc1C1c2[nH]c3ccccc3c2C[C@H]2C(=O)N(C3CCN(Cc4ccccc4)CC3)CC(=O)N12` (some centres undefined), 2.11 µM (active); that for `CCc1cccc(NC(=O)C2CCN(C(=O)c3nnn4c3COC(c3ccc(C)cc3)C4)CC2)c1` (centres undefined), “inactive”. With `CC(C)(C)Nc1nc(NC(C)(C)C)nc(-n2ccnc2)n1` the figure was 4.73 µM (active). With `CC(=O)Nc1cccc(-c2ncc3c(n2)OCCN(Cc2ccccc2)C3=O)c1` the entry was “inactive”; with `CCc1nc(NC(=O)C2c3ccccc3C(=O)N(CCOC)C23CCCC3)sc1C` (centres undefined), 5.96 µM (active); with `COc1ccc(CN2CCC3(CC(c4ccc(OC)cc4)=NO3)C2)cc1` (centres undefined), “inactive”.

In the case of `CC(C)(C)c1ccc(N2C(=O)CSC2c2cccnc2)cc1` (centres undefined), the Potency entry was “inactive”. With `CN(C1CCCCC1)S(=O)(=O)c1ccc2c(c1)c(=O)c(C(=O)N1CCN(c3ccccc3F)CC1)cn2C` the entry was “inactive”. Take `COc1cc(Br)c(C2CC(=O)Nc3cc4c(cc32)OCCO4)cc1OC` (centres undefined): the Potency is 2.37 µM (active). The result for `CCCS(=O)(=O)N1C[C@@H](COC)[C@H](c2nc(C)no2)C1` reads “inactive”; that for `CCN(CC)c1ccc(-n2nc3cc(C)c(NC(=O)c4ccccc4F)cc3n2)cc1`, “inactive”; that for `CC(C)C[C@@H]1N[C@H](C(=O)NC(C)C)Cc2cn(Cc3ccncc3)c3cccc1c23`, 17.2 µM (active).

On to `CC(C)CC(NC(=O)C(NC(=O)OC(C)(C)C)C(C)C)C(=O)NC(CCC(=O)OCc1ccccc1)C(N)=O` (centres undefined), for which the Potency is 8.41 µM (active). The result for `CCCCCNc1nc2sc3c(c2c(=O)n1-c1cccc(Cl)c1)CCN(C)C3` reads 7.5 µM (active); that for `COc1ccc2nc(C[C@@H]3C[C@@H](C(C)C)[C@H](CNCc4ccccn4)C=C3C)[nH]c2c1`, 0.769 µM (active).

`O=C(NCc1ccncc1)[C@@H]1C[C@@H](c2ccc(F)cc2)N(Cc2ccccc2)C1`: the Potency entry was “inactive”. `O=C(Nc1ccc2c(N3CCCC3)ncnc2c1)c1ccc(Br)cc1`: the Potency was 4.73 µM (active).

For `CCN(CC)c1ccc(NC(=O)COc2ccccc2C#N)cc1S(=O)(=O)Nc1ccccc1OC`, the Potency was 7.5 µM (active).

For the compound `O=C(CCS(=O)(=O)c1cc(Br)cc2c1N(C(=O)C1CC1)CC2)Nc1ccc(Br)cc1F`, the Potency is 3.35 µM (active). For the compound `O=C(Cn1c(=O)n(Cc2ccc(C(=O)NCc3ccc4c(c3)OCO4)cc2)c(=O)c2ccccc21)Nc1cccc(Cl)c1`, the Potency is 5.96 µM (active). Consider `O=C(Nc1ccc(Cl)cc1)Nc1ccc2c(c1)N1CCN=C1S2`, for which the Potency was 5.31 µM (active). The result for `CCCCCCCc1c(C)nc(N2CCOCC2)[nH]c1=O` reads 5.31 µM (active). For `COc1nc(N=C(N)N)nc2c(C)cccc12`, the Potency entry was “inactive”. With `O=C(Nc1ccncc1)c1cc(-c2cccc(Br)c2)nc2ccccc12` the figure was 13.3 µM (active); with `O=C(Nc1cccc(F)c1)N1CCC(Oc2ncccc2C(=O)N2CCCCC2)C1` (centres undefined), “inactive”; with `COc1ccccc1C(=O)NC1CCCN(c2cc(-c3ccc(F)cc3)[nH]n2)C1` (centres undefined), “inactive”. Regarding `COc1ccc(C2Cn3nnc(C(=O)NCc4ccc(F)cc4Cl)c3CO2)cc1` (centres undefined), the Potency result is “inactive”. The result for `CCc1nc(CN(C)C(C(=O)O)c2ccc(C(C)(C)C#N)cc2)no1` (centres undefined) reads “inactive”. `COCC(=O)N1CCC2(CC1)CCN(Cc1cccs1)c1ccccc1O2`: the Potency entry was “inactive”. Take `Cc1noc(-c2cccn3c(CNC(=O)c4cccc(N(C)C)c4)nnc23)n1`: the Potency result is “inactive”. With `COCC(=O)N[C@@H]1CN(C(=O)Cc2cccc(OC)c2)CC[C@@H]1c1nc(C)no1` the entry was “inactive”; with `CCn1cnnc1-c1nn(C)c2c1CN(C(=O)CC(C)C)CC2`, “inactive”. In the case of `COc1ccc(OC)c(-n2nnc(-c3nc(-c4cc(OC)c(OC)c(OC)c4)no3)c2C)c1`, the Potency result is “inactive”. The result for `O=C(CC1CCCN(c2cnn(CC3CC3)c(=O)c2)C1)NCc1ccccc1` (centres undefined) reads “inactive”; that for `CCCCc1cc(=O)oc2cc(C)cc(OCC(=O)Nc3cccnc3)c12`, 0.596 µM (active); that for `CC(=O)Nc1cccc(C(=O)N2CCC3(CC2)N=C(c2ccc(C)cc2)NO3)c1`, 0.842 µM (active). Regarding `COc1ccccc1N1CCN([C@H]2[C@@H]3OC[C@@H](O3)[C@@H](N(CC3CC3)CC3CC3)[C@@H]2O)CC1`, the Potency entry was “inactive”. Regarding `CCc1cccc(NC(=O)c2ccc3c(c2)N(C)C2CCCCN2C3=O)c1` (centres undefined), the Potency entry was “inactive”. With `Cc1cc(N)c2cc(NC(=O)/C=C/c3ccccc3Cl)ccc2n1` the figure was 1.88 µM (active). The result for `Cc1cccc(CSc2nn3c(=O)c(C)nnc3s2)c1` reads “inactive”; that for `O=C(Nc1cccnc1)c1ccc(Cl)c(S(=O)(=O)N2CCc3ccccc32)c1`, “inactive”. As to `O=C(Cn1cc(C(=O)c2ccncc2)c(=O)c2cc(F)ccc21)Nc1ccc(Cl)cc1`, the Potency entry is “inactive”. With `CC(=O)N1CCN(C(=O)C[C@@H]2CCNC[C@@H]2Cc2cc(CSc3ccccc3)on2)CC1`, the Potency entry is “inactive”. As to `O=C(Nc1ccc(CN2CCOCC2)cc1)c1ccc(-c2ccc(Br)cc2)o1`, the Potency result is “inactive”.

In the case of `COc1ccc(-c2cc(-c3ccc(N4CCOCC4)nc3)cn3cncc23)cc1`, the Potency was 7.69 µM (active). The result for `c1ccc(Nc2cc3c(cn2)CN(Cc2ccsc2)CCN3)cc1` reads 13.7 µM (active).

Turning to `COc1cc(NC(=O)Cn2c(=O)n(CC3CCC(C(=O)NCCc4ccccc4)CC3)c(=O)c3ccccc32)cc(OC)c1` (centres undefined), the Potency was 5.96 µM (active). Regarding `CCCN1CCC2(CCN(C(=O)c3cccc(Cl)c3)CC2)Oc2ccccc21`, the Potency entry was “inactive”. The result for `CC(=O)N1c2c(cc(Br)cc2S(=O)(=O)N2CCN(c3cc(C)ccc3C)CC2)CC1C` (centres undefined) reads 11.9 µM (active); that for `COc1cccc(CN2CCC3(C2)NC(=O)c2ccccc2CO3)c1` (centres undefined), “inactive”; that for `CCOc1ccc(CCNC(=O)Nc2ccccc2)cc1OCC`, 5.31 µM (active).
